From article PMC7819943, “Rice protein-binding microarrays: a tool to detect cis-acting elements near promoter regions in rice”
In all, about 35,000 sequences were measured (“fluorescence intensity (a.u.)”: median about 10,000, highest 2% from about 52,000 on). Only a selection was taken, and the highest values are over-represented in it overall.

biological target: T1, OsWOX13 (Oryza sativa, UniProt Q5QMM3 1-267); assay: protein-binding microarray (RPBM); PBS, 2% BSA, 51.3 ng/ul salmon testes DNA, 50 uM zinc acetate, 200 nM TF, 25 C, 1 h; high values mean tight binding; conditions: protein: recombinant; tags: N-terminal polyhistidine and DsRed monomer fusion (pET32a); label: CyDye5-dUTP incorporated in the synthesized complementary strand; 3' TTTTT single-stranded linker to array surface; dsDNA, one strand shown
T1 sequence: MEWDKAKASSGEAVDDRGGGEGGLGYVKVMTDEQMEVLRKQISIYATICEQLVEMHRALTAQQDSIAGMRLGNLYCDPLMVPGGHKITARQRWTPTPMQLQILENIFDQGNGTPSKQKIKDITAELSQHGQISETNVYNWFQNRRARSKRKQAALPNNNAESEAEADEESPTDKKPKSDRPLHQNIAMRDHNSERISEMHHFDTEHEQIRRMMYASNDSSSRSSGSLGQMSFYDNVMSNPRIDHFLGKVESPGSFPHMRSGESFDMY
Summary of the method: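 A custom Agilent array was converted to double-stranded form by primer extension with Cy5-dUTP and blocked with 2% BSA. Protein at 200 nM in PBS with 2% BSA, salmon testes DNA and 50 µM zinc acetate was applied for 1 h at 25 °C, followed by washing. The proteins were polyhistidine–DsRed N-terminal fusions of transcription factors, expressed in E. coli BL21-CodonPlus and Ni–NTA-purified. The binding signal is per-feature fluorescence intensity (arbitrary units) from an Axon 4000B scanner.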

Sequence | binding signal
TTGTATAAATGAGCTATCAGATTGGCTATAGATAAATTGGCGGAGTCACCTAGTGCAG | 12000 fluorescence intensity (a.u.)
TGAGAGTGGCATTTAATTGAATCCTATTATGATGGTGGCACGGAGTCACCTAGTGCAG | 16100 fluorescence intensity (a.u.)
AATTAGTAAATACTTAATTAATCATGAGAAAATGTATTGCCGGAGTCACCTAGTGCAG | 3350 fluorescence intensity (a.u.)
TTGATGATGTAACGTACGGTTGATTAATAATAAATTAGGTCGGAGTCACCTAGTGCAG | 18400 fluorescence intensity (a.u.)
GCTTAATTAGCCGCTTCAGTTGCACAGTAACTGAGGAACCCGGAGTCACCTAGTGCAG | 32700 fluorescence intensity (a.u.)
AGTAATTTAAACACGAAAACATTTCTTATTGACAAGAATACGGAGTCACCTAGTGCAG | 4230 fluorescence intensity (a.u.)
TTTTGATTTGCCACATTTGCAGTGGCATGGATCCAATTAACGGAGTCACCTAGTGCAG | 15000 fluorescence intensity (a.u.)
CTACAATTTATCATAAACTTGATAAAATATAAACAAATTCCGGAGTCACCTAGTGCAG | 4240 fluorescence intensity (a.u.)
TAGCCAATCTAATAGCTCATTCATATAATAATTACATACTCGGAGTCACCTAGTGCAG | 4410 fluorescence intensity (a.u.)
TGGACATTGACAAAATCACAGATCCAGTAAGTACTAGTATCGGAGTCACCTAGTGCAG | 3170 fluorescence intensity (a.u.)
GTTTGATTGGAGCAATGTCTCAATGGGTGAGAAGATGAGGCGGAGTCACCTAGTGCAG | 54300 fluorescence intensity (a.u.)
ATATTGATTGATTGGTTATTCGCAAGAAACATGACTGTTCCGGAGTCACCTAGTGCAG | 63800 fluorescence intensity (a.u.)
CGTGGTCTCTAATTTGTTTTGTTCGTTCTCCTTTCTTGTTCGGAGTCACCTAGTGCAG | 4660 fluorescence intensity (a.u.)
TTATGACCGGTTTTGATTAGTTAAGAGACGCCAGATATCTCGGAGTCACCTAGTGCAG | 14300 fluorescence intensity (a.u.)
GAACCTTTTGATTGATTCTCGTCCTACACGCTTGAAGGCGCGGAGTCACCTAGTGCAG | 38200 fluorescence intensity (a.u.)
CTTGATTGTTCTTTCTTGCTCAAATGCCGGCCTGTGTTGGCGGAGTCACCTAGTGCAG | 53200 fluorescence intensity (a.u.)
AGCCTAATTAATACATAATTAGCACATGTTTACTGTAGCACGGAGTCACCTAGTGCAG | 55100 fluorescence intensity (a.u.)
GGTATGATAAACTTGACTAATTATACCATTGGATCATTGTCGGAGTCACCTAGTGCAG | 11000 fluorescence intensity (a.u.)
TAAGTTAATAGATATTTAACGTTTATAATAAGATTTGTTTCGGAGTCACCTAGTGCAG | 9590 fluorescence intensity (a.u.)
TTGAAATTGGAGATGATGTGACTGAAAAGTTGTGTGTGTACGGAGTCACCTAGTGCAG | 21000 fluorescence intensity (a.u.)
TTTTATCTCACCAATCAATTTAATTTCTTTATTTATTTTCCGGAGTCACCTAGTGCAG | 6870 fluorescence intensity (a.u.)

Sequence | binding signal
AGAGATCGATCGATTAATTAGCAACAAGCCAACGACAAGCCGGAGTCACCTAGTGCAG | 4950 fluorescence intensity (a.u.)
CTTGATTAGAATGTTTAATAACTTGTATCCGTCATGCCTGCGGAGTCACCTAGTGCAG | 60200 fluorescence intensity (a.u.)
TGATTTGGCTGATTAGATGCAATTTAGTCCTGCCACTGTGCGGAGTCACCTAGTGCAG | 16900 fluorescence intensity (a.u.)
ATGATGATGATATACACGCCAAATTGAATTAGAAACTGATCGGAGTCACCTAGTGCAG | 6800 fluorescence intensity (a.u.)
GGCTATTAGATTGGTTATAAATGAATTGGAGCCAATAGTGCGGAGTCACCTAGTGCAG | 39100 fluorescence intensity (a.u.)
ATGACACATGCCGTTGATTGGTTGACACAGATCGGATTCGCGGAGTCACCTAGTGCAG | 46900 fluorescence intensity (a.u.)
CTACAAAATTAAGCTGATAGCAACATCATTCACACATGGACGGAGTCACCTAGTGCAG | 4120 fluorescence intensity (a.u.)
CATCAATTAATTGACATGATACTATCTACCTTGCGTGTCGCGGAGTCACCTAGTGCAG | 65000 fluorescence intensity (a.u.)
TAAATTGGCTATTACATTAGTTATAAATGATTTGGAGCTACGGAGTCACCTAGTGCAG | 34400 fluorescence intensity (a.u.)
AAGAAGAATCTATCTATCTATCTATCTATCAATCTCTATACGGAGTCACCTAGTGCAG | 3320 fluorescence intensity (a.u.)
TTTAATTTACAGTTAAATTAACTTAATCTGTAAAAGGGATCGGAGTCACCTAGTGCAG | 57500 fluorescence intensity (a.u.)
ATATAATGGGCACTATGATTTGCTCTAAATATTGGTCATTCGGAGTCACCTAGTGCAG | 28800 fluorescence intensity (a.u.)
TGTCGTCAAAATTTGATGGAATTCACACGAATTTAGCAACCGGAGTCACCTAGTGCAG | 5150 fluorescence intensity (a.u.)
TTTAATTAATTTGTTAAATTTTCTGATCGGAATGAGCGGTCGGAGTCACCTAGTGCAG | 63700 fluorescence intensity (a.u.)
ATAAAATTTAATATTAAATATGCATTTGAACAGCTATAAACGGAGTCACCTAGTGCAG | 6360 fluorescence intensity (a.u.)
TGTTAACCAGATTTATTATATTTGAAAATGTCACCTCCAACGGAGTCACCTAGTGCAG | 8160 fluorescence intensity (a.u.)
TGATAATTTTAAATTAAATAAGTAAATTTCAGAAAACTATCGGAGTCACCTAGTGCAG | 29700 fluorescence intensity (a.u.)
AAGTGATTGAAATTTAATTCATGATCCTAAACCATACAACCGGAGTCACCTAGTGCAG | 53200 fluorescence intensity (a.u.)
ATTAATTAATTAATTAATTAATTAATACTCCTCTCTTCCACGGAGTCACCTAGTGCAG | 65500 fluorescence intensity (a.u.)
CCCTTAATTAATTAAAACCGGTCACAGTATGTCCTTTAATCGGAGTCACCTAGTGCAG | 41300 fluorescence intensity (a.u.)
TAGTTTTGTAAATGATTGAAATTTTCTAGTGTTAAATAGGCGGAGTCACCTAGTGCAG | 34800 fluorescence intensity (a.u.)

Sequence | binding signal
AACTAAACATAATCTTTGAAAAGTTTGATTTTGAACACGGCGGAGTCACCTAGTGCAG | 6770 fluorescence intensity (a.u.)
GAACGGAGGATGCTGAGCTCTCTTATGAGGTCTATTTTCCCGGAGTCACCTAGTGCAG | 65100 fluorescence intensity (a.u.)
AAATTACTAATTTACCTATAATTAGTTGGACTCTAGCTCTCGGAGTCACCTAGTGCAG | 37600 fluorescence intensity (a.u.)
AAATTAAATTATACTCAATACACAAGTTTGAATCTGATTCCGGAGTCACCTAGTGCAG | 11400 fluorescence intensity (a.u.)
ATGATGAGATTGAGGTTGATATAGATAGCTTTGATGTTGACGGAGTCACCTAGTGCAG | 23200 fluorescence intensity (a.u.)
TCTAATTTCTTCCCTTGCAGATTGATCTTGTTAGTGAGCCCGGAGTCACCTAGTGCAG | 20700 fluorescence intensity (a.u.)
GTTGGTTAATTGCAATTTAATTGTTGTATTGTAAGAGTCTCGGAGTCACCTAGTGCAG | 56100 fluorescence intensity (a.u.)
TCTGAGATTTATTGATTAGATTATAACGTAATCGTTGTTACGGAGTCACCTAGTGCAG | 29300 fluorescence intensity (a.u.)
CACCATAACTAATTAACAAGCCACCTATTTCCTCTTGACACGGAGTCACCTAGTGCAG | 10800 fluorescence intensity (a.u.)
TGATGAAGATGATGAGCATGTGATTGAGCTGTCTGATTGCCGGAGTCACCTAGTGCAG | 33800 fluorescence intensity (a.u.)
TCATAAATTATTTATAATTGCCTTGCTTAATTTACGCCTTCGGAGTCACCTAGTGCAG | 28900 fluorescence intensity (a.u.)
TTTTGATTGAAGACACACCTATTGTCGCGAATACTGCTAACGGAGTCACCTAGTGCAG | 40500 fluorescence intensity (a.u.)
CTCCACTAATCTAAAATTTGTTTAATGGATCATTGCATCACGGAGTCACCTAGTGCAG | 16000 fluorescence intensity (a.u.)
TCTAAACTAATCTAATCTAGCAACGCGATTTAGCCGATACCGGAGTCACCTAGTGCAG | 9190 fluorescence intensity (a.u.)
CCAAAATAAACAACCAAAATTTCGCCGTGTAACTAACTCTCGGAGTCACCTAGTGCAG | 3300 fluorescence intensity (a.u.)
ATTACTATGATTACTATAATGTACCCTCAAAGCGTGTAGACGGAGTCACCTAGTGCAG | 7510 fluorescence intensity (a.u.)
TTAATTGGATATATGATGTTGCAAATTTGCCTATTCAGAACGGAGTCACCTAGTGCAG | 27000 fluorescence intensity (a.u.)
AGCTAGGTCAATCATGCATGCATGAATATGTGGCCGAGTTCGGAGTCACCTAGTGCAG | 3270 fluorescence intensity (a.u.)
TCAATTAATATATAATTGGCATTGGGTTTGATCATCTCTGCGGAGTCACCTAGTGCAG | 50700 fluorescence intensity (a.u.)
GATATGAGTGACTAATTGACTTTGTGTTGATTTCGAGCAGCGGAGTCACCTAGTGCAG | 34600 fluorescence intensity (a.u.)
TATTCTGATTGGAACTTATGAGTCTTGAATTCTTGATTCTCGGAGTCACCTAGTGCAG | 39000 fluorescence intensity (a.u.)
